High-throughput results (PubChem BioAssay)
An excerpt weighted towards active compounds, which were near 5.2% of everything screened.
APOBEC3G inh: APOBEC3G (human) deaminase inhibition; inhibition, % at 20 µM; actives 0.28% (n = 330,000); Q9HC16; AID 493012; recombinant A3G, ssDNA deamination FAM/TAMRA fluorescence;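 active = inhibition of at least 40% at 20 µM, with no more than 30% in the related APOBEC3A deaminase screen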
CR mimetic SO: yeast age-related superoxide inhibition as caloric restriction mimetic | AID 2690 | S. cerevisiae aged cells, superoxide DHE fluorescence; hits give low values | superoxide response (% of plate mean), % at 10 µM | actives 0.18% (n = 330,000);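 active = superoxide response under a set limit, about three screen SD below normal, cut at about 65% in these data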;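 note: yeast aged for seven days with compound at 30 °C before DHE staining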
CendR NRP1 mod: alters CendR peptide binding to human NRP-1 | O14786 | FAM-RPARPAR peptide binding to NRP-1, fluorescence polarization | inhibition, % at 25 µM | actives 0.85% (n = 360,000) | AID 602438;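 active = inhibition or corrected inhibition above about 18%, plus a signal ratio from 0.5 to 1.5, limit read from the data, passing the limit was not always enough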
Target sequence (O14786 whole entry, looked up): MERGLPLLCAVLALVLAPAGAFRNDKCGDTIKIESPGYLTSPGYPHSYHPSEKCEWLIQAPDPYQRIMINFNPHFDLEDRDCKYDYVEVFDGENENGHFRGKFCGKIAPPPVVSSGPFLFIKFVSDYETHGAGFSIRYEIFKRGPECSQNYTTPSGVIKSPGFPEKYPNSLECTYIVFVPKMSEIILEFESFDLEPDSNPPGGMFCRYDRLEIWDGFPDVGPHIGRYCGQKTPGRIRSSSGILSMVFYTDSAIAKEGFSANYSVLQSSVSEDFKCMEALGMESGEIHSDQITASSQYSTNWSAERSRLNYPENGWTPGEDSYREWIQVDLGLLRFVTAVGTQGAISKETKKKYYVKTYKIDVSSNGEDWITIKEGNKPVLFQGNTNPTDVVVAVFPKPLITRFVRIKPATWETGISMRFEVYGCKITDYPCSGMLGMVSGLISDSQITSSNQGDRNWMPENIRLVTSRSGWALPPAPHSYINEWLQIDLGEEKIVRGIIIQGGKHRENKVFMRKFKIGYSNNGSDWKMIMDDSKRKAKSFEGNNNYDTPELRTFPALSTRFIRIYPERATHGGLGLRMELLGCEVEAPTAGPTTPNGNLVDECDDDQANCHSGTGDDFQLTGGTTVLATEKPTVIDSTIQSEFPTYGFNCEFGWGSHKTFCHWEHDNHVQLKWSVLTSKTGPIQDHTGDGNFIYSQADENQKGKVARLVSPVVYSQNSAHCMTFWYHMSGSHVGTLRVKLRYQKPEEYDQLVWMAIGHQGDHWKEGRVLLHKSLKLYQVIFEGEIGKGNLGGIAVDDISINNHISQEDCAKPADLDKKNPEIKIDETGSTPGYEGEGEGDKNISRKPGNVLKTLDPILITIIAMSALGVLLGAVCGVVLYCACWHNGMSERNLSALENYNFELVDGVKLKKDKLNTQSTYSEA
ALR inh: human ALR oxidase inhibition via reduced H2O2 | P55789 | purified ALR, DTT oxidation, H2O2 HRP-luminol luminescence | inhibition, % (no concentration beside the values) | actives 3.8% (n = 290,000);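 active = mean replicate inhibition above about 79%, with every replicate also reaching it, limit read from the data; inconclusive = only one of the two criteria met; inactive = mean below limit and not every replicate reaching it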
PfM18AAP inh: PfM18AAP enzyme inhibition | inhibition, % at 7.35 µM | recombinant PfM18AAP, H-Glu-NHMec fluorogenic cleavage | actives 1.2% (n = 290,000) | AID 1822;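 active = inhibition above the campaign mean inhibition over all tested compounds plus 3 SD, cut at about 28% in these data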
A3A deaminase: inhibitors of human APOBEC3A DNA deaminase. actives 0.41% (n = 330,000). recombinant A3A, FAM/TAMRA ssDNA deamination fluorescence. inhibition, % at 20 µM;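 active = at least 40% inhibition at 20 µM here, with at most 30% in a related deaminase screen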
APOBEC3A confirm: confirmation of human APOBEC3A DNA deaminase inhibitors; inhibition, % at 20 µM; shares compounds with A3A deaminase; recombinant A3A, ssDNA deaminase UDG fluorescence assay; AID 493151; actives 63% (n = 1,400);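 active = inhibition reaching a set limit, 80% of the first screen's cutoff, at 20 µM in any replicate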
UDG ctr A3A: inhibits UDG, flagging false APOBEC3A inhibitors | AID 504714 | 1,000 tested, under 10 active | shares compounds with A3A deaminase | UDG counterscreen, FAM/TAMRA uracil oligo fluorescence | inhibition, % at 20 µM; call rule not given here
Large screens that a line does not name were inactive (follow-up assays come after a bar, where shown).

O=C(NC(Cc1ccccc1)c1nc2ccccc2[nH]1)C1CC(=O)N(c2ccc3c(c2)OCCO3)C1 (stereo not given)	A3A deaminase 54.8 (no result: ALR inh) | APOBEC3A confirm inactive
COc1ccc2cc(C)c3nnc(SCC(=O)Nc4cc(OC)c(OC)cc4C(=O)O)n3c2c1	A3A deaminase 98.7 | APOBEC3A confirm inactive | UDG ctr A3A inactive
O=C(Nc1cccc(F)c1)C1CCN(C(=O)c2ccccc2Cl)CC1	none
CCC(=O)Oc1ccc(C(=O)Nc2cccc(C(=O)c3ccccc3)c2)cc1	A3A deaminase 44.6 | APOBEC3A confirm inactive | UDG ctr A3A inactive
COc1ccc(/C=N/NC(=O)C(C)Sc2ccccn2)cc1[N+](=O)[O-] (stereo not given)	A3A deaminase 49 | APOBEC3A confirm 65 | UDG ctr A3A inactive
CSc1nc2ccc(NC(=O)c3ccc(=O)[nH]c3)cc2s1	A3A deaminase 42 | APOBEC3A confirm inactive
C[n+]1ccccc1/C=C/c1cc(Br)ccc1O	A3A deaminase 50 | APOBEC3A confirm 26 | UDG ctr A3A inactive
CCOc1cc(N2CCOCC2)c(OCC)cc1NS(=O)(=O)c1cc(NC(C)=O)ccc1OC	A3A deaminase 46.3 | APOBEC3A confirm 19.7 | UDG ctr A3A inactive
COc1ccc(-c2cc3ccccc3oc2=O)cc1NC(=S)NC(=O)c1ccc2c(c1)OCCO2	none
O=[N+]([O-])c1cccc(COc2ccccc2CN2CCOCC2)c1	none (no result: APOBEC3G inh, CR mimetic SO, ALR inh, PfM18AAP inh, A3A deaminase)
CC1CCCCN1CCNC(=O)c1ccc2c(c1)N(Cc1cccc(Cl)c1)C(=O)c1ccccc1S2=O (stereo not given)	none
CC[N+](C)(CC)CC(=O)OCC1C(C)C=C(C)CC1C (stereo not given)	A3A deaminase 73.3 | APOBEC3A confirm 81.7 | UDG ctr A3A inactive
COc1ccc(S(=O)(=O)N/N=C(/C)c2cccc(NC(=O)c3ccccc3Cl)c2)cc1	none (no result: ALR inh)
CCCN(CC(=O)Nc1ccc(F)c(F)c1F)C(=O)C1=COCCO1	A3A deaminase 50.7 (no result: PfM18AAP inh) | APOBEC3A confirm inactive
CCNc1nc(NCC)n2c(SCC(=O)Nc3ccccc3F)nnc2n1	none (no result: ALR inh, PfM18AAP inh)
Cc1c2ccccc2nc2ccccc12	none (no result: PfM18AAP inh)
COC(=O)c1ccc(NCC(=O)Nc2cc(C)cc(C)c2)cc1	A3A deaminase 50.1 | APOBEC3A confirm inactive
CCN(c1ccccc1)S(=O)(=O)c1ccc(NN)nc1	none (no result: PfM18AAP inh)
O=C(c1ccc(S(=O)(=O)N2CCCCC2)cc1)N1CCN=C1SCc1cccnc1	A3A deaminase 50 (no result: ALR inh) | APOBEC3A confirm inactive | UDG ctr A3A inactive
CC(C)c1ccc(C(=O)N2CCCC(c3cc(C(=O)NCc4ccccc4)no3)C2)cc1 (stereo not given)	none (no result: APOBEC3G inh, CR mimetic SO, ALR inh, PfM18AAP inh, A3A deaminase)
CC(=O)Nc1nnc(SCC(=O)NCCOc2ccccc2)s1	A3A deaminase 56.5 | APOBEC3A confirm 63.1 | UDG ctr A3A inactive
CSc1nc2sc3c(c2c(=O)n1C1CCCCC1)CCN(C)C3	A3A deaminase 47.2 | APOBEC3A confirm inactive
CC(C)(C)N(NC(=O)Nc1ccc(Cl)c(Cl)c1)C(=O)c1ccccc1	A3A deaminase 40.3 | APOBEC3A confirm inactive
CC(=O)Oc1ccc(C(=O)Nc2cccc(C(=O)c3cccc(NC(=O)c4ccc(OC(C)=O)cc4)c3)c2)cc1	none
Cc1ccc(C)c(N2CCN(Cc3nnnn3C3CCCCC3)CC2)c1	none
CCCCNC(=O)c1nc(-c2cc3ccccc3[nH]2)oc1-c1cccc(C(F)(F)F)c1	none (no result: APOBEC3G inh, CR mimetic SO, ALR inh, PfM18AAP inh, A3A deaminase)
CCC(C)C(NC(N)=O)C(=O)Nc1ccc(C)c(Cl)c1 (stereo not given)	A3A deaminase 56 | APOBEC3A confirm inactive
O=C(CN(c1ccccn1)S(=O)(=O)c1ccccc1)N/N=C/c1cccc([N+](=O)[O-])c1	A3A deaminase 44.5 | APOBEC3A confirm inactive
CC(C)(C)NC(=O)CN(Cc1cccs1)C(=O)CN1C(=O)C(=O)c2ccccc21	none
